# Measured values reported in PubChem BioAssay AID2496 (Sanford-Burnham Center for Chemical Genomics, 2010).
# Unmarked numbers belong to inactive results. Calls of active or inactive are those of the source. Cut-off read from the data, not from the text of the source: active = IC50 below about 40 µM; inactive = the rest.
# Experiment: compound optical interference in time-resolved FRET – biochemical, fluorescence ratio, artefact control, SAR follow-up (AID 2496)
# Settings: HTRF spectral interference counter-screen
row,SMILES,IC50
1,Nc1ncnc2oc(-c3ccco3)c(-c3ccco3)c12,> 50 µM
2,CN(CCC#N)C(=O)COC(=O)c1c2c(nc3ccccc13)/C(=C/c1ccco1)CC2,8.9 µM (active)
3,CCCc1ccc(/C=C2\C(=O)c3ccccc3C(O)=C2C(=O)OCC)cc1,> 50 µM
4,CC(=O)Oc1ccc(N2C(=O)C3C(C2=O)C2(C)C=CC3(C)O2)cc1 (stereo not given),2.86 µM (active)
5,O=C(NC1CCCC1)c1ccc2nc(-c3ccco3)c(-c3ccco3)nc2c1,> 50 µM
6,CCN(CC)CCNC(=O)c1cc(-c2ccco2)nc2ccccc12,19.8 µM (active)
7,CCOC(=O)c1sc2nc(-c3ccco3)c3c(c2c1N)CC(C)(C)OC3,> 50 µM
8,COc1ccc(CCNC(=O)c2cc(-c3ccco3)nc3ccccc23)cc1,15 µM (active)
9,Cc1ccc(S(=O)(=O)N(C)C)cc1NC(=O)c1cc(-c2ccco2)nc2ccccc12,> 50 µM
10,CCN(CC)C(=O)COC(=O)c1cc(-c2ccco2)nc2ccccc12,16.4 µM (active)
11,CC(/C=C/c1ccco1)=NNC(=O)c1cc(C)[nH]n1,> 50 µM
12,Nc1c(C(=O)NC2CC2)sc2nc3c(c(-c4ccco4)c12)CC/C3=C/c1ccco1,2.98 µM (active)
13,O=C(CSc1ccc(Cl)cc1)Nc1cccc(-c2nc3ccccc3[nH]2)c1,12.8 µM (active)
14,Cc1ccc(/C=C/C(=O)N2CCN(c3ncccn3)CC2)o1,> 50 µM
15,CCNC(=O)COC(=O)c1cc(-c2ccco2)nc2ccccc12,> 50 µM
